Here are results for five compounds from PubChem BioAssay.

Activity calls are given as the source filed them.

Assay [1] concerns Plasmodium falciparum Sir2 (PF13_0152, Sir2A). The assay is described as follows: Plasmodium falciparum Sir2A binding compounds – biochemical, small-molecule microarray, 635 nm fluorescence, primary screen (AID 1098).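 Note: score merges spot fluorescence intensity with its signal-to-noise ratio.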 As to conditions: fluorescence 635 nm, higher = more signal.
Assay [2] can be described thus: probe aDKK1 binding to arrayed compounds – biochemical, biotinylated probe, 635/667 nm fluorescence, primary screen (AID 1099).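 Note: score merges 667nm spot fluorescence with signal to noise across triplicate slides.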 As to conditions: small-molecule microarray, higher = more signal.
Assay [3] in a line: probe aCHRDL2 binding to arrayed compounds – biochemical, biotinylated probe, 635/667 nm fluorescence, primary screen (AID 1100). The settings on record: small-molecule microarray, higher = more signal.
Assay [4] can be described thus: change in splice reporter luminescence, either direction, cell-based, HEK293, spliceosome inhibition project, primary screen (AID 1101).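 Note: HEK293 cells carrying a splicing-competent luciferase reporter gene; test concentration not given here.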 As to conditions: HEK293 splicing luciferase reporter, 24 h, higher = more signal, called active from +8 up or from −8 down. On the technique in general: Reporter assays use an easily measured gene product as a stand-in for the process of interest.

Assay [5] deals with Fibroblast growth factor 10 (Homo sapiens) (UniProt O15520). The assay is described as follows: compounds binding fibroblast growth factor 10 – biochemical, small-molecule microarray, 635 nm fluorescence, primary screen (AID 1102). The settings on record: FGF10 binding, fluorescence 635 nm, higher = more signal.
Fibroblast growth factor 10 (Homo sapiens), sequence (O15520 whole entry, looked up): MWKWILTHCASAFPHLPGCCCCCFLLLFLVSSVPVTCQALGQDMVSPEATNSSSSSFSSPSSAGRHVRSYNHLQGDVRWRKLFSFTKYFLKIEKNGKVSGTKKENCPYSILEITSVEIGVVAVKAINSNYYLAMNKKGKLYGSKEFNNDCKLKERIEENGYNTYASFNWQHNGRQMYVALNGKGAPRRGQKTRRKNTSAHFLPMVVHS
Assay [6] concerns glycogen synthase kinase-3 (GSK3A per assay name; protocol says GSK3B). Kind of assay: compounds binding glycogen synthase kinase-3 – biochemical, small-molecule microarray, 635 nm fluorescence, GSK3A, primary screen (AID 1103). Note: the record names both GSK3A and GSK3B. The settings on record: fluorescence 635 nm, higher = more signal.
Assay [7] deals with Epidermal growth factor receptor (Homo sapiens) (UniProt P00533). The assay is described as follows: compounds binding epidermal growth factor receptor – biochemical, small-molecule microarray, 635 nm fluorescence, primary screen (AID 1104).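 Note: score merges 667 nm emission intensity with spot signal to noise over triplicate slides.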 The settings on record: EGFR binding, higher = more signal.
Epidermal growth factor receptor (Homo sapiens), sequence (P00533 whole entry, looked up): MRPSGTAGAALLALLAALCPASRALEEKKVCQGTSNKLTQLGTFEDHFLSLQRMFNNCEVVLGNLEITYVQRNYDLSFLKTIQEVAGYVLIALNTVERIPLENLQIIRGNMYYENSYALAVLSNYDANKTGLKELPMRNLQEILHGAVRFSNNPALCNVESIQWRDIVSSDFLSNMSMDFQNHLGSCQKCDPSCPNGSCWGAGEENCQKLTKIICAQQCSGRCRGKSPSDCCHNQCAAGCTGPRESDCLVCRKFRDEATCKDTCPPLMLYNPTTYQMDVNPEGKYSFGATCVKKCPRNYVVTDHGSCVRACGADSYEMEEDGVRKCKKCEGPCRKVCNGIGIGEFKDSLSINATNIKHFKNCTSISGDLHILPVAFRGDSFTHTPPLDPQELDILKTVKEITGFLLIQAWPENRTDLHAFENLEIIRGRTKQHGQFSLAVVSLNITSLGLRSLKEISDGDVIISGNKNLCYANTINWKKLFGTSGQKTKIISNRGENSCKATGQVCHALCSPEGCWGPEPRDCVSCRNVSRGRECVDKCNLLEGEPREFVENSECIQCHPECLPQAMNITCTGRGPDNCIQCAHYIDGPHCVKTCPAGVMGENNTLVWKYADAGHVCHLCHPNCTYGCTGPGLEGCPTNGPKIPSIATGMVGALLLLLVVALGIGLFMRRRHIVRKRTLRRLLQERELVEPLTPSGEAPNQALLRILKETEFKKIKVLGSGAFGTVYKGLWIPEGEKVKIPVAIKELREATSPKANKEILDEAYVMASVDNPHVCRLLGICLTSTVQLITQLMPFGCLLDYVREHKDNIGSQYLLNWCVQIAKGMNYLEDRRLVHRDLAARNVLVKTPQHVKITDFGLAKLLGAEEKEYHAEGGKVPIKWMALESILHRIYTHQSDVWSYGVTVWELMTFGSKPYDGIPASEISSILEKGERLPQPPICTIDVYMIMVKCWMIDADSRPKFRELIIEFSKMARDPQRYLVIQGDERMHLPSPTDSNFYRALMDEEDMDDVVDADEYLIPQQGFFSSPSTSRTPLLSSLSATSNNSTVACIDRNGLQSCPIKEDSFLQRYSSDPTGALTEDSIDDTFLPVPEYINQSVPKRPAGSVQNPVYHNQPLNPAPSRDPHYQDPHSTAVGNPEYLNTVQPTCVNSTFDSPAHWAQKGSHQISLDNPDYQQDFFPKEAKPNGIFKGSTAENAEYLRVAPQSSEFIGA
Assay [8] has as its target Follistatin-related protein 3 (Homo sapiens) (UniProt O95633). Kind of assay: compounds binding follistatin-related protein 3 – biochemical, small-molecule microarray, 635 nm fluorescence, primary screen (AID 1105).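 Note: score merges emission near 667 nm and signal to noise per printed spot across three slides.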 As to conditions: FSTL3 binding, higher = more signal.
Assay [9] deals with Dickkopf-related protein 1 (Homo sapiens) (UniProt O94907). The assay is described as follows: small molecules binding DKK1 protein – biochemical, small-molecule microarray, 635 nm fluorescence scan, primary screen (AID 1106).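 Note: score merges emission near 667 nm with signal to noise over three replicate slides.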 The settings on record: higher = more signal.
Dickkopf-related protein 1 (Homo sapiens), sequence (O94907 whole entry, looked up): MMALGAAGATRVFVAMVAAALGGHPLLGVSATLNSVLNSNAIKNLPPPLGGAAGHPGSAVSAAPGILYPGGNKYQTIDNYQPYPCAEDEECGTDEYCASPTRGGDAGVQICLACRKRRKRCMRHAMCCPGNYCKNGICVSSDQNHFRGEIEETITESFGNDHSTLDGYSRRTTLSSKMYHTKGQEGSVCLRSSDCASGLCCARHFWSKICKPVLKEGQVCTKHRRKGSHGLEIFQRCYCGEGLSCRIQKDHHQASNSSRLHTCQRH
For assay [10], the system named is Inhibin beta A chain (activin A). Kind of assay: small molecules binding activin A – biochemical, small-molecule microarray, 635 nm fluorescence scan, primary screen (AID 1107).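 Note: mouse activin A protein probed at 4.33 µg/mL on printed slides; score merges bound-protein fluorescence near 667 nm with spot signal-to-noise.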 The settings on record: INHBA, higher = more signal.
In assay [11] the test system is Human papillomavirus type 1a protein E7 (residues 44-93). Kind of assay: small molecules binding HPV E7 44-93 – biochemical, small-molecule microarray, residues 44-93, 635 nm fluorescence, primary screen (AID 1108).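 Note: E7 fragment applied at 1 µg/mL in TBST for 1 h at 4 C; score combines spot fluorescence with its signal to noise ratio.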 The settings on record: fluorescence 635 nm, higher = more signal.
Assay [12] in a line: hepatitis C replication reporter changes, two-sided – Huh7 cells, luciferase reporter, HCV replication inhibitor project, primary screen (AID 1109).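 Note: huh7 hepatoma cells harbouring a luciferase neomycin HCV replicon reporter; luciferase luminescence as measure of HCV replicon replication; test concentration not given here.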 The settings on record: Huh7 HCV replicon luciferase reporter, 48 h; higher = more signal.
Assay [13] has as its target Left-right determination factor 2 (Homo sapiens) (UniProt O00292). The assay is described as follows: small molecules binding LEFTY2 protein – biochemical, small-molecule microarray, 635 nm fluorescence scan, primary screen (AID 1110). The settings on record: higher = more signal.
For assay [14], the target named is Calmodulin-1 (Homo sapiens) (UniProt P0DP23). The assay is described as follows: small molecules binding calmodulin-1 with EGTA – biochemical, small-molecule microarray, Cy5-labelled CALM1, profiling panel (AID 1111).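 Note: labelled calmodulin applied in Tris saline Tween buffer holding calcium plus EGTA and DTT.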 As to conditions: Cy5-CALM1 binding fluorescence, higher = more signal.
For assay [15] the target is unchanged. The assay is described as follows: small molecules binding Ca-loaded calmodulin-1 – biochemical, small-molecule microarray, Cy5-labelled CALM1, plus calcium, artefact control for SMM control-protein annotation, profiling panel (AID 1112).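 Note: score merges spot fluorescence with signal to noise from triplicate slides.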 The settings on record: Cy5-CALM1 binding fluorescence, higher = more signal.
Assay [16] in a line: probe aWnt5a binding to arrayed compounds – biochemical, biotinylated probe, 635/667 nm fluorescence, primary screen (AID 1113).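 Note: score merges 667 nm fluorescence intensity with signal-to-noise per printed feature.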 As to conditions: small-molecule microarray, higher = more signal.
Assay [17] is described as follows: probe aShh binding to arrayed compounds – biochemical, biotinylated probe, 635/667 nm fluorescence, primary screen (AID 1114).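 Note: probe is biotin-labelled aShh protein from a stem cell growth factor screen; measures binding of labelled protein to compounds printed on the slide; score merges feature fluorescence at 667 nm with signal-to-noise.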 As to conditions: small-molecule microarray, higher = more signal.
Assay [18] can be described thus: probe aNog binding to arrayed compounds – biochemical, biotinylated probe, 635/667 nm fluorescence, primary screen (AID 1115).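 Note: probe is biotinylated aNog protein used at 0.15 µg/mL for 1 h at 4 C; z-score combines 667 nm fluorescence of each spot with its signal to noise.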 The settings on record: small-molecule microarray, higher = more signal.
The target of assay [19] is Torsin-1A-interacting protein 1 (Homo sapiens) (UniProt Q5JTV8). Kind of assay: compound microarray binding of lysate hLAP1 – cell lysate, small-molecule microarray, COS7 lysate, 635/667 nm fluorescence, primary screen (AID 1116). As to conditions: 635 nm fluorescence, higher = more signal.
Torsin-1A-interacting protein 1 (Homo sapiens), sequence (Q5JTV8 whole entry, looked up): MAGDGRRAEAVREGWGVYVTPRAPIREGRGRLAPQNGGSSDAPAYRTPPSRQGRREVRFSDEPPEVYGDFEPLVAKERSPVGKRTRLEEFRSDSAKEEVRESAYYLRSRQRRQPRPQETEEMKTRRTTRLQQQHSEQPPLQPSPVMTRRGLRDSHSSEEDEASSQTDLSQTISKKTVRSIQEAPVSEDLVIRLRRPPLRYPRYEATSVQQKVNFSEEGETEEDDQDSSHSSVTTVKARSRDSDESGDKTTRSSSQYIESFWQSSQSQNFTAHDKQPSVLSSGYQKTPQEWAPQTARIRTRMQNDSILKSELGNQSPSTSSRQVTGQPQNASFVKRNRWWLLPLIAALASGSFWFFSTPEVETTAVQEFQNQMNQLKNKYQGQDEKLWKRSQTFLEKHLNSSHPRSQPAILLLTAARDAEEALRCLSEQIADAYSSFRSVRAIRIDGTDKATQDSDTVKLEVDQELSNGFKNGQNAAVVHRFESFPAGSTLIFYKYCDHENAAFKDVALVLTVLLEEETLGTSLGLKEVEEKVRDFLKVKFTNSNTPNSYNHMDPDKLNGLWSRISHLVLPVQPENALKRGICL
Assay [20] deals with Alpha-bungarotoxin (Bungarus multicinctus) (UniProt P60615). The assay is described as follows: compounds binding labelled alpha-BTX control protein – biochemical, small-molecule microarray, Alexa647 label, 635/667 nm fluorescence, artefact control for SMM control protein annotation, profiling panel (AID 1117). The settings on record: alpha-BTX-A647 binding fluorescence, higher = more signal.
Alpha-bungarotoxin (Bungarus multicinctus), sequence (P60615 whole entry, looked up): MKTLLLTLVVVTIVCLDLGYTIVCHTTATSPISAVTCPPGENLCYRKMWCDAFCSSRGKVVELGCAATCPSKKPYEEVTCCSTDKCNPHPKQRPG

Follistatin-related protein 3 (Homo sapiens), sequence (O95633 whole entry, looked up): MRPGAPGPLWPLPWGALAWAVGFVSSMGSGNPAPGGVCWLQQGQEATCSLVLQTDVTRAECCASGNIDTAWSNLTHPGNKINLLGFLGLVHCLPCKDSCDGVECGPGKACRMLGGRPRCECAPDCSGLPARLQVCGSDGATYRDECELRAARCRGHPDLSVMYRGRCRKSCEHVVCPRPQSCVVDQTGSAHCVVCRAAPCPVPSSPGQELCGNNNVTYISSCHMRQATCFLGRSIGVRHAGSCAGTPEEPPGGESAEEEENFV
Left-right determination factor 2 (Homo sapiens), sequence (O00292 whole entry, looked up): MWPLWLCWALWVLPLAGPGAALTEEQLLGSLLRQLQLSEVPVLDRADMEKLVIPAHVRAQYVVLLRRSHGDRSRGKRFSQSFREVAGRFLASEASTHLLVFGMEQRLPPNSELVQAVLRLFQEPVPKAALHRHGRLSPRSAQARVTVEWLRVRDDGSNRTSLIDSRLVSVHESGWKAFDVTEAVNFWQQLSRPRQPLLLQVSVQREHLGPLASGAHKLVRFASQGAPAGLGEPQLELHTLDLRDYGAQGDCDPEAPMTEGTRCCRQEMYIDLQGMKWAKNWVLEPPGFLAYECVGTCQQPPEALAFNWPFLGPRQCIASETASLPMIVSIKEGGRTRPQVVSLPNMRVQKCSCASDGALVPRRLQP

For the compound `O=C1[C@H]2[C@H]3[C@H](O)[C@H](O)CC(=NO[C@@H]4O[C@H](CO)[C@@H](O)[C@H](O)[C@H]4O)[C@H]3CC[C@H]2C(=O)N1Cc1ccccc1`, the composite z-score in [1] was 0.366; in assay [2], -0.223; in assay [3] it was -0.752; in assay [5] it was 0.437; in assay [6], 0.656; in assay [7], 0.426. Moreover, the composite z-score in [8] is 0.0042; in assay [9] it was -0.566; in [10] it was -1.42; in assay [11] it was 0.386; in assay [13] it was 0.652; in assay [14] it was -0.058. Besides, the composite z-score in assay [15] was -0.534; in assay [16], 0.0044; in assay [17] it was -0.209; in [18], 0.124; in assay [19] it was 0.135; in assay [20] it was 0.784. The z-score in assay [4] was -0.741 (inactive); in assay [12], 0.322.

With `O[C@@H](Cc1ccccc1)[C@H]1C2C=CCCC(c3ccccc3)=C2CN1Cc1cccc(Cl)c1` (stereo not given in full), the composite z-score in [1] was 0.0167; in assay [2] it was -0.0232; in [3], 0.7; in assay [5] it was 0.653; in [6] it was 0.913; in assay [7] it was 0.21. The composite z-score in assay [8] was 0.847; in assay [9], 0.473; in assay [10], 0.264; in assay [11], 0.921; in assay [13], 0.286; in assay [14], -0.118. Further, the composite z-score in assay [15] was -0.264; in assay [16] it was -0.157; in [17], -0.0243; in assay [18] it was 0.14; in assay [19], 0.464; in [20], 0.475. In addition, the figures for the z-score in assay [4] and in assay [12] were -0.205 (inactive) and -2.27, respectively.

For the compound `COC(=O)[C@H](C)NC(=O)[C@@H](C)CO`, the composite z-score was 0.241 in assay [1]; 0.0939 in [2]; -0.469 in [3]; 0.572 in [5]; 0.844 in assay [6]; 0.499 in assay [7]. Moreover, the composite z-score in [8] is 0.258; in assay [9] it was 0.338; in [10], -0.776; in [11], 1.25; in [13], 0.5; in assay [14] it was 0.601. Also, the composite z-score in [15] is -0.369; in [16] it was -0.0445; in assay [17], -0.0035; in [18], 0.243; in [19], 0.924; in [20], 0.855. Besides, the values for the z-score in [4] and in [12] were 0.364 (inactive) and -0.431, respectively.

Regarding `COC(=O)[C@H](C)NC(=O)CCC1CC(OC(=O)NCc2ccc3c(c2)OCO3)CC2(CCCC(COC(=O)NCCOc3ccccc3)O2)O1` (stereo not given in full), the composite z-score is 0.46 in assay [1]; -0.211 in assay [2]; -0.636 in [3]; 0.658 in assay [5]; 1.29 in assay [6]; 0.536 in [7]. Besides, the composite z-score is 0.649 in assay [8]; 0.679 in [9]; 0.0689 in assay [10]; 0.966 in [11]; 0.581 in assay [13]; -0.0874 in assay [14]. The composite z-score in assay [15] is -0.604; in [16] it was -0.129; in assay [17], -0.138; in assay [18], -0.283; in [19], 0.267; in [20] it was 0.83. Besides, the z-score in assay [4] is -2.8 (inactive); in assay [12], -0.424.

Turning to `CC=CC1=C(CO)[C@H](O)[C@H]2O[C@H]2[C@H]1O`, the composite z-score is 0.412 in assay [1]; -0.346 in assay [2]; -0.786 in [3]; 0.805 in assay [5]; 1.23 in assay [6]; 0.393 in assay [7]. In addition, the composite z-score was 0.578 in [8]; 1.07 in assay [9]; -0.047 in assay [10]; 0.598 in assay [11]; 0.827 in assay [13]; -0.381 in [14]. In addition, the composite z-score in [15] is -1.02; in assay [16] it was -0.0758; in assay [17] it was -0.304; in assay [18], -0.309; in [19], -0.134; in [20], -0.0092. Moreover, the z-score in assay [4] was -0.383 (inactive); in assay [12], -0.956.
